Compounds with a hit are over-represented: about 4.8% of the library has one in this group of screens.
DAX1 inh-1: DAX1 (NR0B1) inhibitors on StAR promoter, primary screen, cell-based, luminescence, SF-1 (NR5A1), full-length DAX-1 | actives 1.1% (n = 370,000) | inhibition, % at 6.8 µM | HEK293T StAR-luciferase reporter, SF-1/DAX-1 repression relief;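 active = inhibition above the mean over all tested compounds plus 3 SD, cut at about 3.6% in these data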;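 note: 0% = DAX-1 cells with DMSO and 100% = cells lacking DAX-1 with DMSO; higher inhibition means more luminescence from relief of DAX-1 repression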
ssDAF12 agonist: S. stercoralis DAF-12 nuclear receptor activators, primary screen, cell-based, luminescence, HEK293, GRIP1 co-expression, lit1-tk-luc. HEK293 ssDAF-12/GRIP1 lit1-tk-luc reporter; % of 3 µM dafachronic acid response. actives 1% (n = 370,000). activation, % at 6.8 µM. Nuclear hormone receptor DAF-12 (Strongyloides stercoralis);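 active = activation above the mean over all tested compounds plus 3 SD, cut at about 0.9% in these data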;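 note: 0% = DMSO-only wells and 100% = 3 µM delta7-dafachronic acid wells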
hgDAF12 agonist: H. glycines DAF-12 receptor agonists, primary screen, cell-based, luminescence, HEK293, GAL4 fusion, UAS-luciferase; Nuclear hormone receptor DAF-12 (Heterodera glycines), GAL4 fusion; HEK293 GAL4-hgDAF12 UAS-luciferase reporter, agonist luminescence; normalized to butyrate control; activation, % at 6.8 µM; actives 1.8% (n = 370,000); AID 687014, 2013;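 active = activation above a cutoff set at the mean of all screened compounds plus 3 SD, cut at about 10% in these data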;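 note: 0% = DMSO wells and 100% = sodium butyrate wells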
DAX1 inh-2: DAX1 (NR0B1) inhibitors, primary screen, cell-based, HEK293, Gal4-DAX1, luciferase luminescence | Nuclear receptor subfamily 0 group B member 1 (Homo sapiens), P51843 | HEK293 Gal4-DAX1 luciferase reporter | inhibition, % at 6.75 µM | actives 0.99% (n = 340,000);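 active = inhibition above the mean over all tested compounds plus 3 SD, cut at about 4.2% in these data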;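 note: 0% = DAX1-transfected cells with DMSO and 100% = empty-vector control cells with DMSO; inhibition shows as a rise in luminescence from relieved DAX1 repression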
Target sequence (P51843 207-470 limits assumed): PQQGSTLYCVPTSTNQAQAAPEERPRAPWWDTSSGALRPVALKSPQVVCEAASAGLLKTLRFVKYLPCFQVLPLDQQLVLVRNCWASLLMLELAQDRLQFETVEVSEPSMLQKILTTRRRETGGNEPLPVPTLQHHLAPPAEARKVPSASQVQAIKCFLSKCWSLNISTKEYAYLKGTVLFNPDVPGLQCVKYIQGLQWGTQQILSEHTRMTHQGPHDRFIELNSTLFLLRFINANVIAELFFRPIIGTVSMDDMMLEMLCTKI
hcDAF-12 act: H. contortus DAF-12 nuclear receptor activators, primary screen, cell-based, luminescence, HEK293, lit1-tk-luc reporter; activation, % at 6.8 µM; HEK293 hcDAF-12 lit1-tk-luc reporter; 0% DMSO, 100% Δ7-dafachronic acid; actives 1.4% (n = 370,000);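 active = activation above the mean of all tested compounds plus 3 SD, cut at about 5.5% in these data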;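 note: 100% = response to 3 µM Δ7-dafachronic acid high control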
SMARCA2 activ: SMARCA2 (BRM) function activators, primary screen, cell-based, luminescence, high throughput; MG213 cells, MMTV-luciferase reporter, dexamethasone, overnight; activation, % at 9.1 µM; actives 1% (n = 370,000); AID 652017, 2013; in the data active = activation above about 7.8%;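 note: 0% = vehicle wells and 100% = reference activator wells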
An asterisk follows results filed as active; . = not tested or not shown.

SMILES	DAX1 inh-1	ssDAF12 agonist	hgDAF12 agonist	DAX1 inh-2	hcDAF-12 act	SMARCA2 activ
O=C(COC(=O)c1ccc(Br)o1)Nc1nc2ccccc2s1	0	0	3	0	5	-1
Cc1ccc(OCCCN2CCOCC2)c([N+](=O)[O-])c1	2	-1	13*	3	5	5
Nc1c(C(=O)CSc2nc3ccccc3o2)c(=O)[nH]c(=O)n1C1CC1	4.4*	-1	-6	-2	-2	0
Cc1nc2c(sc3nc4c(cc32)COC(C)(C)C4)c(=O)o1	1	-2	-3	1	-1	-1
CCCCN(C(=O)c1ccc(S(=O)(=O)N(C)c2ccccc2)cc1)c1c(N)n(CCC)c(=O)[nH]c1=O	4.4*	-1	1	1	0	0
COc1cc2c(c(OC)c1OC)-c1ccc(SC)c(=O)cc1C(NC(=O)c1ccccc1)CC2 (configuration not stated)	3.7*	0	-1	-1	-2	2
CCOc1c2ccc(C(=O)NCCc3cccs3)cc2nn1CC	3	0	12*	2	3	5
COc1cccc(/C=C2\SC(=O)N(CC(=O)NC3C=CS(=O)(=O)C3)C2=O)c1 (configuration not stated)	-1	-1	-3	-1	-2	2
CCNC(=O)Nc1ccc(-n2nc(C)c(C(=O)OCC)c2C)nc1	0	-1	-1	4.8*	1	-1
O=C(CNC(=O)c1cccs1)OCC(=O)c1ccc(Cl)cc1	0	12*	-1	-1	-1	0
OC(CNCCc1ccc(C(F)(F)F)cc1)COC(c1ccccc1)c1ccccc1 (configuration not stated)	0	-1	-1	0	1	-3
N/C(=N\OC(=O)c1ccc(Cl)cc1Cl)c1ccc(Cl)cc1	0	0	2	4	2	0
Nc1nc(NCCCN2CCOCC2)nc(Nc2ccccc2F)c1[N+](=O)[O-]	0	-1	-4	4.5*	-2	-5
Cn1c(-c2ccccc2[N+](=O)[O-])[n+](C)c2ccccc21	-1	0	-2	5.0*	0	-3
Cc1ccc(S(=O)(=O)NN/C(=N/S(=O)(=O)c2ccccc2)c2ccccc2)cc1	0	-1	0	0	-2	-4
O=C(NC1CC1)c1sc2cc(Cl)ccc2c1Cl	4.3*	0	6	1	1	2
COc1ccc(/C(C)=N/Nc2cccc(C(=O)O)c2)cc1OC	2	-1	7	0	2	2
CCCCc1nc(Cl)c(C#N)c2c1CCCC2	0	-1	0	1	-1	-2
CC(C)C[C@@H]1COc2cccc(N3CCC[C@H]3CO)c2S(=O)(=O)N1	3.6*	-1	0	.	2	-3
COC(=O)N(C)C[C@@H]1OCc2ccccc2-c2c(n(C)c3ccccc23)C(=O)N([C@H](C)CO)C[C@@H]1C	3.8*	-1	-3	1	0	4
O=C(NCc1ccc(Cl)cc1Cl)c1ccccn1	-1	-1	0	0	-2	-3
O=C(COC(=O)c1cc(-c2ccccc2)nc2ccccc12)NCC1CCCO1 (configuration not stated)	-1	-2	-2	0	-1	2
Cc1nc(SCC(=O)Nc2ccc(OCc3ccccc3)cc2)n[nH]1	1	-1	2	1	-1	2
O=C(c1ccccc1)N1CCCCC(S(=O)(=O)c2ccc3ccccc3c2)C1=O (configuration not stated)	0	-1	2	1	-1	-1
Nc1nc2c(ccc3ccccc32)s1	0	0	1	4.9*	3	6
SMILES	DAX1 inh-1	ssDAF12 agonist	hgDAF12 agonist	DAX1 inh-2	hcDAF-12 act	SMARCA2 activ
OCCc1c[nH]c2ccccc12	0	-2	-2	4.5*	1	-1
NC(=S)N(c1ccccc1)c1ccccc1	0	-2	0	-1	-1	2
O=C(NC1CCN(Cc2ccccc2)CC1)c1ccc2c(c1)[nH]c(=O)n2Cc1ccc(F)cc1	-2	-2	-5	-2	-4	-8
Cc1ccc(N2CC(C(=O)NCc3ccc(C)n3C)CC2=O)cc1 (configuration not stated)	1	-2	0	0	0	0
O=C(Nc1ccccc1)OC1CCCCc2cccnc21 (configuration not stated)	0	1.7*	-1	0	-1	-2
O=C(Nc1ccc(N2CCN(c3ccccc3)CC2)c(F)c1)C1CC1	1	0	1	1	5.8*	-3
COc1cccc(C(=O)Oc2ccccc2/C=C\C(=O)c2cc3ccccc3o2)c1	0	1.6*	10	-1	6.5*	4
Fc1ccc(Sc2nc(-c3ccccc3)nnc2C(F)(F)F)cc1	0	-1	1	0	-1	1
O=C(Nc1ccc(Cl)cc1)C1=Cc2cc(Cl)ccc2OC1	0	-1	-1	-1	-1	0
COC(C(=O)Nc1ccc(S(=O)(=O)Nc2ccc(F)cc2)cc1)c1ccccc1 (configuration not stated)	-1	-1	2	0	-2	-1
Cc1ccsc1/C=C1\CCC(C2CCCC2)C1=O (configuration not stated)	1	0	9	5.6*	1	5
O=C(Cn1cnc2ccccc2c1=O)c1ccc(Br)cc1	2	-1	12*	0	1	-3
Cc1ccsc1/C=N/NC(=O)c1ccc([N+](=O)[O-])cc1	0	-1	8	1	-1	0
N[C@@H](Cc1ccc(O)c(O)c1)C(=O)O	0	-1	-1	2	-1	-3

Compound activity deposited in PubChem BioAssay by The Scripps Research Institute Molecular Screening Center.
